Results as given in PubChem BioAssay.
Activity calls are given as the source filed them.

Assays:
[1] = E. coli DRC41 culture turbidity changes, primary screen, E. coli filamentation inducer project, strain DRC41, OD650, 48 h (AID 1152);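 further: E. coli MC1000 strain DRC41 lacking acrAB efflux pump and sulA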; details: E. coli DRC41 (acrAB sulA), higher = more signal, called active from +8 up or from −8 down
[2] = small-molecule binders of probe aLefty1, primary screen, biochemical, small-molecule microarray, 635/667 nm fluorescence (AID 1153); details: higher = more signal;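 further: score merges spot fluorescence with signal-to-noise ratio from the scanned slide images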
[3] = PSAC antagonists in infected red cells, primary screen, cell-based, P. falciparum Indochina, OD700, 1 h (AID 1154); details: P. falciparum Indochina infected RBC osmotic lysis, higher = more signal, called active from +8 up or from −8 down
[4] = PSAC antagonists in infected red cells, primary screen, cell-based, P. falciparum Indochina, OD700, 2 h (AID 1155);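 further: lysis reports solute entry through the parasite surface anion channel PSAC; channel blockers reduce lysis of infected cells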; details: P. falciparum Indochina infected erythrocytes, osmotic lysis OD700; higher = more signal, called active from +8 up or from −8 down
[5] = osmotic lysis modulators in infected erythrocytes, primary screen, PSAC antagonist project, cell-based, P. falciparum Indochina, OD700, 3 h (AID 1156); details: higher = more signal, called active from +8 up or from −8 down
[6] = PSAC antagonists in infected red cells, primary screen, cell-based, P. falciparum Indochina, OD700, 18 h (AID 1157); details: P. falciparum Indochina infected erythrocytes, osmotic lysis OD700, 18 h; higher = more signal, called active from +8 up or from −8 down
[7] = modulators of S6 phosphorylation in cells, primary screen, cell-based, A549, cytoblot, luminescence, serum-stimulated (AID 1158); details: A549 phospho-S6 cytoblot, 5 h, higher = more signal;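 further: serum-stimulated A549 lung adenocarcinoma cells; signal is phosphorylated S6 detected by cytoblot immunostaining with HRP secondary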
[8] = target: NADPH oxidase 2 (Homo sapiens) (UniProt P04839); experiment: NOX2-dependent H2O2 signal modulators, primary screen, NOX inhibitor project, cell-based, HEK293-NOX2, PMA-stimulated, Amplex Red fluorescence (AID 1159); details: 45 min, higher = more signal, called active from +8 up or from −8 down; further: test concentration not given here
[9] = target: NADPH oxidase 4 (Homo sapiens) (UniProt Q9NPH5); experiment: NOX4-dependent H2O2 signal modulators, primary screen, NOX inhibitor project, cell-based, HEK293-NOX4, tetracycline-induced, Amplex Red fluorescence (AID 1160); details: 45 min, higher = more signal, called active from +8 up or from −8 down
[10] = target: NADPH oxidase 5 (Homo sapiens) (UniProt Q96PH1); experiment: NOX5-dependent H2O2 signal modulators, primary screen, NOX inhibitor project, cell-based, HEK293-NOX5, Amplex Red fluorescence (AID 1161); details: HEK293-NOX5, ionomycin, 45 min, higher = more signal
Sequence of NADPH oxidase 5 (Homo sapiens) (Q96PH1 whole entry, looked up): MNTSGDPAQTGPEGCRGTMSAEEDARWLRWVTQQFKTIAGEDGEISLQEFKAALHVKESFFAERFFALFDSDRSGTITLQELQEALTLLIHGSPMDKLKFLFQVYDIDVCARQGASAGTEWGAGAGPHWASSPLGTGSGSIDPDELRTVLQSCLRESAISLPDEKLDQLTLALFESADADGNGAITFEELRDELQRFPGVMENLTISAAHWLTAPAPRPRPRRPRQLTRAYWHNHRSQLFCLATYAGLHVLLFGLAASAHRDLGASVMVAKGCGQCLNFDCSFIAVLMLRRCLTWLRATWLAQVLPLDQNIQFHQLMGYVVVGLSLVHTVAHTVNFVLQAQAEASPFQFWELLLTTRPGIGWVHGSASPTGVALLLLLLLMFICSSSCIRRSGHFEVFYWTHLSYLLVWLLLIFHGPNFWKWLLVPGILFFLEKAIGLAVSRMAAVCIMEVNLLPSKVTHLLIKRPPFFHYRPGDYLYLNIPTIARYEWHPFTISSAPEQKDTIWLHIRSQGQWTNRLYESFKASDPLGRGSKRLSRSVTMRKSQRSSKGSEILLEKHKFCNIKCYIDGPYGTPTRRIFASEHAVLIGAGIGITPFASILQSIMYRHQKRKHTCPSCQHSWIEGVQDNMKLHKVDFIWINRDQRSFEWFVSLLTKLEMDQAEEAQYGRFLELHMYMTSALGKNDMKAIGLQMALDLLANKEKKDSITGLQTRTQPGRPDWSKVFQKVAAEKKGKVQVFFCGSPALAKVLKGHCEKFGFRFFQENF

Sequence of NADPH oxidase 4 (Homo sapiens) (Q9NPH5 whole entry, looked up): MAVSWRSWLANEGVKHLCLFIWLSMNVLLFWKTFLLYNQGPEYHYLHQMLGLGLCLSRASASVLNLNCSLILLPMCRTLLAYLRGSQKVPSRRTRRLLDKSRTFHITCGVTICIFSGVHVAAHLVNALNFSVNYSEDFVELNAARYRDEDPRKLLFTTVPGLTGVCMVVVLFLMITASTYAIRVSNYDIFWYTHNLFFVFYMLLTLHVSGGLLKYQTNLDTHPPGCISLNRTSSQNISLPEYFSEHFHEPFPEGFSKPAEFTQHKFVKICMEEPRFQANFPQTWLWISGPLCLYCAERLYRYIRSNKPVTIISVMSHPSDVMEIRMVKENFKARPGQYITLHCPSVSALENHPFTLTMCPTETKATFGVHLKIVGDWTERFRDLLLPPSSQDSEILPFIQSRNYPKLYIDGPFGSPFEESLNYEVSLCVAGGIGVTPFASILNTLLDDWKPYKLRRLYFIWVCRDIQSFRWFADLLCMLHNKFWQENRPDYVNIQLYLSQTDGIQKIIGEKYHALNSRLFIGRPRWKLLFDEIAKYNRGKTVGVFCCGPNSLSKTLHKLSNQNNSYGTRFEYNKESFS
Sequence of NADPH oxidase 2 (Homo sapiens) (P04839 whole entry, looked up): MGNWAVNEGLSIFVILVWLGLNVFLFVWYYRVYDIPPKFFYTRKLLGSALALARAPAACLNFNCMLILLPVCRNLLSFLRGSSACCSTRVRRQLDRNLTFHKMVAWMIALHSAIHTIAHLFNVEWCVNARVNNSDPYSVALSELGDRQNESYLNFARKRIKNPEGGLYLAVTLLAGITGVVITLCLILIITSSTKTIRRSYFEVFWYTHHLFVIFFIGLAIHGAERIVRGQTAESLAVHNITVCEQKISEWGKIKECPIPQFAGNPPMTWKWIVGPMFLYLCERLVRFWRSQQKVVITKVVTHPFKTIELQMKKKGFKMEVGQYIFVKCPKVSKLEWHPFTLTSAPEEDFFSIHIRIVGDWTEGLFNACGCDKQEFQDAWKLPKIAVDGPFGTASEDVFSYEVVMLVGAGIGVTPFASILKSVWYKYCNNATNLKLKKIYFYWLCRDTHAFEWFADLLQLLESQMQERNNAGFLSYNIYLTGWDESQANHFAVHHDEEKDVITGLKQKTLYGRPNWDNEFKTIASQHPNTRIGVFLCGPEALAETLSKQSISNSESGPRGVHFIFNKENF

Row | Structure (SMILES) | z-score [1] | composite z-score [2] | z-score [3] | z-score [4] | z-score [5] | z-score [6] | z-score [7] | z-score [8] | z-score [9] | z-score [10]
1 | COc1ccc(NC(=O)O[C@H]2[C@H](OC(=O)Nc3ccccc3)[C@@H](OC(=O)Nc3ccccc3)[C@@H](OC)O[C@@H]2CO)cc1 | -0.302 (inactive) | 0.113 | 4.49 (inactive) | 0.463 (inactive) | 0.316 (inactive) | 0.373 (inactive) | 0.256 | -7.53 (inactive) | -0.713 (inactive) | -2.43
2 | C=CCC(OC(C)=O)[C@@H]1[C@@H](N(Cc2ccc(-c3cccc(C(F)(F)F)c3)o2)C(=O)c2ccc(C)cc2)c2cc(OCCCO)ccc2N1C(=O)c1ccc2ccccc2c1 (stereo not given in full) | 1.86 (inactive) | -0.147 | 2.37 (inactive) | -0.0931 (inactive) | 0.0854 (inactive) | -0.109 (inactive) | -0.494 | -0.401 (inactive) | 0.713 (inactive) | 1.79
3 | C=C(CCCC)/C(=C/C[C@@H](OC(=O)c1ccncc1)c1ccccc1OCCO)c1cnc2ccccc2c1 | -0.209 (inactive) | 0.541 | 20.2 (active) | 4.55 (inactive) | 1.58 (inactive) | 1.12 (inactive) | 0.759 | -0.852 (inactive) | 0.474 (inactive) | -0.524
4 | C=C(/C(=C/C[C@H](OC(=O)c1ccncc1)c1ccc(CO)o1)c1cc(C(=O)OC)ccc1OC)C(C)C | -0.23 (inactive) | 0.0187 | 3.3 (inactive) | 0.365 (inactive) | 1.25 (inactive) | 0.136 (inactive) | -0.578 | -1.06 (inactive) | -0.154 (inactive) | -0.6
5 | CO[C@]12C=C(Br)[C@@H](C[C@@H]1c1cccc(C)c1)[C@@]1(CO1)C2=O | -0.009 (inactive) | -0.0035 | -0.219 (inactive) | -0.119 (inactive) | 0.442 (inactive) | -0.382 (inactive) | 0.149 | -0.356 (inactive) | 0.539 (inactive) | -0.588
6 | C=CCC(OC(C)=O)[C@@H]1[C@@H](N(Cc2cccc3ccccc23)C(=O)Cc2ccc(OC)cc2)c2cc(OCCCO)ccc2N1C(=O)c1ccc2ccccc2n1 (stereo not given in full) | -0.899 (inactive) | 0.164 | 2.1 (inactive) | 0.786 (inactive) | 0.714 (inactive) | 0.385 (inactive) | 0.135 | -1.4 (inactive) | -0.588 (inactive) | -1.25
7 | NC(=O)NCC#Cc1ccc2c(c1)[C@]1(C(=O)N2)[C@H](C(=O)O)[C@H]2C(=O)O[C@H](c3ccccc3)[C@H](c3ccccc3)N2[C@@H]1c1ccc(OCCO)cc1 | 0.215 (inactive) | -0.147 | 3.93 (inactive) | 0.523 (inactive) | 0.643 (inactive) | 0.247 (inactive) | 0.235 | 2.78 (inactive) | 1.14 (inactive) | -0.0124
8 | CCOC(=O)[C@H]1[C@@H]2C(=O)N3CCC[C@H]3[C@H](O[Si](C(C)C)(C(C)C)C(C)C)[C@H]2C=C2CCN(S(=O)(=O)c3ccc(C)cc3)C[C@H]21 | -1.12 (inactive) | -0.202 | 5.55 (inactive) | 1.24 (inactive) | 0.216 (inactive) | 1.02 (inactive) | 0.582 | 0.163 (inactive) | -0.264 (inactive) | 1.69
9 | CC(C)C(CO)N1C(=O)[C@@H]2C3C(=O)OCCC/C=C\[C@H]3OC23C=CCN(C(C)(C)C)C(=O)[C@@H]13 (stereo not given in full) | -0.69 (inactive) | -0.142 | 0.502 (inactive) | 0.488 (inactive) | 0.441 (inactive) | 0.478 (inactive) | -0.668 | 1.57 (inactive) | 0.339 (inactive) | 2.34
10 | C=C(COC)C(=O)CC[C@@H](OC(=O)c1cccnc1)c1ccc(OCCO)cc1 | -0.717 (inactive) | 0.235 | 7.63 (inactive) | 2.3 (inactive) | -1.61 (inactive) | 1.21 (inactive) | -0.482 | 0.838 (inactive) | 0.211 (inactive) | -2.85
11 | COCCOC(=O)N1C(=O)[C@@]2(c3cc(C#CC4=CCCCC4)ccc31)[C@H](c1ccccc1OCCO)N1[C@H](c3ccccc3)[C@H](c3ccccc3)OC(=O)[C@H]1[C@@H]2C(=O)Nc1nc2ccccc2s1 | -0.541 (inactive) | 0.287 | 3.53 (inactive) | 1.72 (inactive) | -0.507 (inactive) | 1.54 (inactive) | -0.168 | 1.59 (inactive) | 0.571 (inactive) | 1.41
12 | CN(C)CCCCNC(=O)[C@@H]1C[C@@H]2C(=O)N[C@@H](Cc3ccccc3)C(=O)N2[C@@H]1c1cccc(OCCO)c1 | 2.93 (inactive) | 0.243 | 7.44 (inactive) | -0.16 (inactive) | -1.84 (inactive) | -1.29 (inactive) | 0.602 | 0.767 (inactive) | 0.74 (inactive) | 1.55
